Laboratory results published in ChEMBL document CHEMBL3988442, “University of Dundee, Small-Polar-MMV Screening Library” (2021).
For some of these results: Results with a measured potency or affinity are listed apart.

Assays:
Parameters in all cases: scale not given: direction of the effect not stated beside the values
[1] = molecular target: Protein translocase subunit SecA (Escherichia coli (strain K12)) (UniProt P10408); assay: Assay to Identify E. coli SecA ATPase Inhibitors; type: functional; settings: 30 µM
Protein translocase subunit SecA (Escherichia coli (strain K12)), sequence (P10408 whole entry): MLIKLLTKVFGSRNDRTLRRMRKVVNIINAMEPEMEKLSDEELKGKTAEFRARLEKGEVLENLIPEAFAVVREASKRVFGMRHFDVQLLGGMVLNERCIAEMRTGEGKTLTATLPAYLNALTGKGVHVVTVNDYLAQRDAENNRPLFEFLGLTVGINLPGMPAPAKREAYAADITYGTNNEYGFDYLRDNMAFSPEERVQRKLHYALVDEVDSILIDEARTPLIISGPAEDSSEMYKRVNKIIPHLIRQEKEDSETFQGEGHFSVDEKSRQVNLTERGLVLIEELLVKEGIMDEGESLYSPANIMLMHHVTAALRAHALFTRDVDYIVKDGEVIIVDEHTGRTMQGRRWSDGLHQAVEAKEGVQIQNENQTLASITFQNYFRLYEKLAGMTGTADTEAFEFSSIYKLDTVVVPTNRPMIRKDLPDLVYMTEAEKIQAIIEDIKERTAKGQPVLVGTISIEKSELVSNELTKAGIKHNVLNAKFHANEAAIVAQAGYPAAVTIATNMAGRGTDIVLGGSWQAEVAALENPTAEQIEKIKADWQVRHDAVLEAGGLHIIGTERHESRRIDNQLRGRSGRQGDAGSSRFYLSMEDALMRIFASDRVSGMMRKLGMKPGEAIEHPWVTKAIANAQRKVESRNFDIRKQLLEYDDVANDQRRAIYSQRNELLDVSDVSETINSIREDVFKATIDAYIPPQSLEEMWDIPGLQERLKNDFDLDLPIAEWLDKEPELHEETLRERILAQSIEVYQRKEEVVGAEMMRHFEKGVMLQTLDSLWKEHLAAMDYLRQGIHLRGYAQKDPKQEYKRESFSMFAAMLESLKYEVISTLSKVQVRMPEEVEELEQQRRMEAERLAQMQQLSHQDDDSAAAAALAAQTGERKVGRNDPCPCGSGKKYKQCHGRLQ

[2] = molecular target: T1, Ubiquitin-activating enzyme e1, putative (Leishmania donovani (strain BPK282A1)) (UniProt E9BSI1); assay: Leishmania donovani Ubiquitin Activating Enzyme (LdE1); type: functional; settings: 30 µM
T1 sequence (whole entry): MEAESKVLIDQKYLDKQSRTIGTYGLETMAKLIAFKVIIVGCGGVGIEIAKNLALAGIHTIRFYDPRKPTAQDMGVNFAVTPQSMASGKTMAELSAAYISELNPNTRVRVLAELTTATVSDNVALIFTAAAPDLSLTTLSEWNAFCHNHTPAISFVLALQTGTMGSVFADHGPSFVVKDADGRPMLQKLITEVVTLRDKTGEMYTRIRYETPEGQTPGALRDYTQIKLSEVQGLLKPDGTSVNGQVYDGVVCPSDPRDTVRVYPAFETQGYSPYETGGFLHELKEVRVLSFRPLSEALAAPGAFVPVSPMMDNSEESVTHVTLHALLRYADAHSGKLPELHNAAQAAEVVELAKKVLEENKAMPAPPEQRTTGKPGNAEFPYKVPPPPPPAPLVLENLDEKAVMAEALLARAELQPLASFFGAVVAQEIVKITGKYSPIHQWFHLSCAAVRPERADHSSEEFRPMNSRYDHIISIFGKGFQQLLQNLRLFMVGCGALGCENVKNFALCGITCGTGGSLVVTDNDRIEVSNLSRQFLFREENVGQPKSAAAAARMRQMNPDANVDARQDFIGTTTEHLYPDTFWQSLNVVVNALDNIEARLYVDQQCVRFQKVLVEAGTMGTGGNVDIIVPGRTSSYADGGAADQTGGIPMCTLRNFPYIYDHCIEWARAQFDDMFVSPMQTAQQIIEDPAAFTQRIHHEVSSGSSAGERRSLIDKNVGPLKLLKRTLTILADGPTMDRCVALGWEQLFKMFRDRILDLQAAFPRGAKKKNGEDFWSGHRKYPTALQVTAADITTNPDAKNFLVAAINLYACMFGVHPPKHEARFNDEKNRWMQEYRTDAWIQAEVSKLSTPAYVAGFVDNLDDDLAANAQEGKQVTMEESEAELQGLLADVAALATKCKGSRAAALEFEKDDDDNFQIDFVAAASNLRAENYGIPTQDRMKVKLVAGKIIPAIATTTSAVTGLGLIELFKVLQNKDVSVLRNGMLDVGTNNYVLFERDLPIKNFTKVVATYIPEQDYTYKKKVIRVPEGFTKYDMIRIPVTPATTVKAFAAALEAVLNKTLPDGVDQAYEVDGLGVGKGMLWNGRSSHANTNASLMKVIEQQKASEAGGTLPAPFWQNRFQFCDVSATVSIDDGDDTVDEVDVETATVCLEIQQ

[3] = molecular target: AMP-activated protein kinase, AMPK (Homo sapiens) (UniProt P54646+O43741+P54619+Q9UGJ0+Q9Y478+Q13131+Q9UGI9); assay: AMP-dependent Kinase enzyme assay. An in vitro enzyme assay that detects ADP turnover that is directly proportional to AMPK activity. This uses naive AMPK that is activated during the assay with MK-8722; type: functional; settings: 30 µM
[4] = molecular target: Sialic acid-binding Ig-like lectin 9 (Homo sapiens) (UniProt Q9Y336); assay: Hs-Siglec9 ALPHAscreen SOP 20170721; settings: 10 µM
Sialic acid-binding Ig-like lectin 9 (Homo sapiens), sequence (Q9Y336 whole entry): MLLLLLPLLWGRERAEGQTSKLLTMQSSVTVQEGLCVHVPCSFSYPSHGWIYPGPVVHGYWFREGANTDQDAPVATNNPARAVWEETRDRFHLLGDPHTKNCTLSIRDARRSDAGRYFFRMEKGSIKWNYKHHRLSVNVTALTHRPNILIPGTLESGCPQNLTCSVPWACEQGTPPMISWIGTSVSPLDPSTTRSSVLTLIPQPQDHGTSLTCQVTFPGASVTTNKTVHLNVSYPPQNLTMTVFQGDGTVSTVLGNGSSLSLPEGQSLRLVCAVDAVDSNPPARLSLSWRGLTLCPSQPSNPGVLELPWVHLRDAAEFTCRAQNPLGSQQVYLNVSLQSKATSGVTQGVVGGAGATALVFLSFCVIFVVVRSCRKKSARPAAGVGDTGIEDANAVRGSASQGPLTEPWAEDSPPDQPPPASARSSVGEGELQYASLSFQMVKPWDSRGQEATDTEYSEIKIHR

Trypanosoma cruzi = assay: Trypanosoma cruzi phosphomannomutase and mannose-1-phosphate guanylyltransferase assay; type: functional; settings: 10 µM
[5] = molecular target: T2, Arginase-2, mitochondrial (Homo sapiens) (UniProt P78540); assay: in vitro enzyme assay to detect the production of urea directly proportional to the activity of Arginase II; type: functional; settings: 33.3 µM; also: in the data most compounds retested in dose-response had high values
T2 sequence (whole entry): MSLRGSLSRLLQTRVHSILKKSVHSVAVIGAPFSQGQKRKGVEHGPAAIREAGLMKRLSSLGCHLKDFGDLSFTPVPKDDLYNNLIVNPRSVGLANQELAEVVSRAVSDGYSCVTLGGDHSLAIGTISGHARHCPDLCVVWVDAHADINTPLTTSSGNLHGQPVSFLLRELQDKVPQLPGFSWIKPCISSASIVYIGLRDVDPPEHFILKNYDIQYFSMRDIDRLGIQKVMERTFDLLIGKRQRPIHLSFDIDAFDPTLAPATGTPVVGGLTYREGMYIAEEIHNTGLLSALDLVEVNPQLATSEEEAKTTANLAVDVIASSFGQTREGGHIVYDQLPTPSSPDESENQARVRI

[6] = molecular target: T3, Proteasome subunit beta (Trypanosoma cruzi) (UniProt O96673); assay: Trypanosoma cruzi proteasome chymotrypsin-like activity (TcProtChymo) assay.; also: in the data most compounds retested in dose-response had high values; type: functional; settings: 9.37 µM
T3 sequence (whole entry): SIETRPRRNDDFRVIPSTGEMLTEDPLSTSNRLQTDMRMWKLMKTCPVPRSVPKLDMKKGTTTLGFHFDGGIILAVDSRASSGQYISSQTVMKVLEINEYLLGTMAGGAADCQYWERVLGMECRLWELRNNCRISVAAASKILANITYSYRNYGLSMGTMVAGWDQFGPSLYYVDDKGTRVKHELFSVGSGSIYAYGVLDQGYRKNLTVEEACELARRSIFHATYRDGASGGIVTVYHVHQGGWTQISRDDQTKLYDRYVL

Homo sapiens = organism: Homo sapiens; assay: To identify inhibition of the IFN signalling (Jak-Stat) pathway via expression of an eGFP reporter gene under the control of an IFN-stimulated response element (ISRE) containing MxA promoter.; type: functional; settings: 30 µM
[7] = molecular target: T4, Tyrosyl-tRNA synthetase, putative (Trypanosoma cruzi (strain CL Brener)) (UniProt Q4DSP6); assay: Trypanosoma cruzi tyrosyl tRNA synthetase (TcYRS) _High Tyrosine SOP; type: functional; settings: 30 µM; also: in the data most compounds retested in dose-response had high values
T4 sequence (whole entry): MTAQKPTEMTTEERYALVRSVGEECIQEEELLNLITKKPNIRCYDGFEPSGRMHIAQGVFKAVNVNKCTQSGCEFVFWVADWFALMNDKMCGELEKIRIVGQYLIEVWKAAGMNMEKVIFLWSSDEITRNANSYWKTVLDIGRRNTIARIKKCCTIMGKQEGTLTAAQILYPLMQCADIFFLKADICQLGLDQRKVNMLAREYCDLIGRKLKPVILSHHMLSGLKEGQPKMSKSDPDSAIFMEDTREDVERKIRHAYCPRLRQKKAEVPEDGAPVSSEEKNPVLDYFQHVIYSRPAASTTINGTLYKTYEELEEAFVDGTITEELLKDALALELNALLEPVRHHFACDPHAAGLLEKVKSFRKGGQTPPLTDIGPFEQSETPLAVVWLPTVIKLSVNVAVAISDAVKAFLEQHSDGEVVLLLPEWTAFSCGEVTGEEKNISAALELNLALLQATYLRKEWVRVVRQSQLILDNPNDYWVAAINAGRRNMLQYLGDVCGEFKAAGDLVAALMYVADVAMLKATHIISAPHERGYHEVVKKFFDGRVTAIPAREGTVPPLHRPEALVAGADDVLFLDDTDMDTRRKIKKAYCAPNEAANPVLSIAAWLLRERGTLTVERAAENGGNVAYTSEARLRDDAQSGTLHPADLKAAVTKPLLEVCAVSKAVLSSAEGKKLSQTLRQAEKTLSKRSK

[8] = molecular target: T4, Tyrosyl-tRNA synthetase, putative (Trypanosoma cruzi (strain CL Brener)); assay: Trypanosoma cruzi tyrosyl tRNA synthetase (TcYRS) SOP; type: functional; settings: 30 µM
[9] = molecular target: Chromo domain-containing protein 1 (Saccharomyces cerevisiae (strain ATCC 204508 / S288c) (Baker's yeast)) (UniProt P32657); assay: ScCHD-1 Enzyme Inhibition Assay; type: functional; settings: 30 µM; also: in the data most compounds retested in dose-response had high values
Chromo domain-containing protein 1 (Saccharomyces cerevisiae (strain ATCC 204508 / S288c) (Baker's yeast)), sequence (P32657 whole entry, the tested form may be a part): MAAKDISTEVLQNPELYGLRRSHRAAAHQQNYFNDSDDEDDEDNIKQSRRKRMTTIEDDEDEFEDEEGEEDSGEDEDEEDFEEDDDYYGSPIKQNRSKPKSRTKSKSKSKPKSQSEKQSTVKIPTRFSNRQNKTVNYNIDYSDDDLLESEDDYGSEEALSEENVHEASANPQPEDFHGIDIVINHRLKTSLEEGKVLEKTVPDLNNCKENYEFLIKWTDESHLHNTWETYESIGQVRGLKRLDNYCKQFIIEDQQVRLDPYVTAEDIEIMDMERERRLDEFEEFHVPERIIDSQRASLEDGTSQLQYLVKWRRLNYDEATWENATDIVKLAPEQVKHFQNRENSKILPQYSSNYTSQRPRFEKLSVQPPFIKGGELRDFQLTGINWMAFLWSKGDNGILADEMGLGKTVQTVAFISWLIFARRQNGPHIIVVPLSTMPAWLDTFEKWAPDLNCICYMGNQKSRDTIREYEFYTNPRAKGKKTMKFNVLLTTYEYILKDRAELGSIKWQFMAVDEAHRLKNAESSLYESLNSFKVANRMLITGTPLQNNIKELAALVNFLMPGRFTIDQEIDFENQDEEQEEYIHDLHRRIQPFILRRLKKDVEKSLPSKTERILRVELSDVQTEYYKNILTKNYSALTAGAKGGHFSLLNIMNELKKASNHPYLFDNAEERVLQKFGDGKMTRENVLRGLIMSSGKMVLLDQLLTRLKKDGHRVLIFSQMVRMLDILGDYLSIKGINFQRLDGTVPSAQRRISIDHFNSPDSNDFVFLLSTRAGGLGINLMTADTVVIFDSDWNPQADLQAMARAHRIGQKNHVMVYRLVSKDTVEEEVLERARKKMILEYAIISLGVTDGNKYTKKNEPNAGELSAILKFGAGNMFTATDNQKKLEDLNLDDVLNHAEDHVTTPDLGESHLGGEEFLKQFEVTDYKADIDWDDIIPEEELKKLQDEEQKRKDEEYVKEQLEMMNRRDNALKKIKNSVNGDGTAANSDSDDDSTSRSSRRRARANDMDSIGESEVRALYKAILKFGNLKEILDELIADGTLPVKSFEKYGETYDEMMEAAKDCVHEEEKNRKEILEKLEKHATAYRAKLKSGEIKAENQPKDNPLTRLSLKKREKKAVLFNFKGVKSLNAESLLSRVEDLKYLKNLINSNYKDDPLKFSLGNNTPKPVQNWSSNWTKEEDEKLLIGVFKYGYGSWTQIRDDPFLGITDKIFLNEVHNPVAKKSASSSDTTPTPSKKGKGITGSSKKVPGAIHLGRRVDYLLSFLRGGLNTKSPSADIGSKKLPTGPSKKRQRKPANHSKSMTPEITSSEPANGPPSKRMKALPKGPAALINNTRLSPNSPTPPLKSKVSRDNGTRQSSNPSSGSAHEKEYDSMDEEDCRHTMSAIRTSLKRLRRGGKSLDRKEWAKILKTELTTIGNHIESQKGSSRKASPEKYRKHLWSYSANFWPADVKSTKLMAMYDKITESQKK

SMILES | Percent Effect [1] [%] | Percent Effect [2] [%] | Percent Effect [3] [%] | Percent Effect [4] [%] | Percent Effect (Trypanosoma cruzi) [%] | Percent Effect [5] [%] | Percent Effect [6] [%] | Percent Effect (Homo sapiens) [%] | Percent Effect [7] [%] | Percent Effect [8] [%] | Percent Effect [9] [%]
Cc1ccc(-c2nnc(SCC(=O)O)n2-c2ccc(C)cc2)cc1 | -2.58 | 13.3 | 1.28 | 2.44 | 3.74 | 1.17 | 13.8 | 28.5 | 6.38 | -98.7 | -3.8
Cc1ccc(CN2CCc3c(C(=O)N(C)C)nn(C)c3C2)s1 | -1.04 | 8.22 | -3.87 | 6.86 | 5.95 | 0 | 18.6 | 6.25 | 8.33 | 11.1 | -4.79
Cc1occc1C(=O)N1CCC2(CC1)CC(c1cccnc1)C(=O)N2C (stereo unspecified) | -1.69 | 10.7 | -2.33 | 5.45 | -1.74 | -19.9 | 5.64 | -9.07 | 2.08 | 12.5 | -5.44
Cc1cc2n(n1)CC(CNC1CCN(c3ccc(F)cc3)CC1)CN2 (stereo unspecified) | -2.69 | 8.11 | -9.27 | 18.6 | 6.35 | 15.1 | -0.0858 | -21.8 | 1.07 | 18.5 | -6.89
Cc1cnn(CC2CCCCN2Cc2nnc(-c3ccco3)o2)c1 (stereo unspecified) | -5.16 | 13.5 | -9.36 | 20.3 | 3.11 | -5.61 | 13.3 | 7.01 | 8.37 | 18.5 | -11.7
Cc1ccc(CN2CCCC3(CCN(S(=O)(=O)N(C)C)C3)C2)o1 (stereo unspecified) | -4.24 | 10.7 | 11.3 | 7.3 | -2.17 | 3.03 | 13.7 | 9.85 | 7.45 | 19.2 | -3.25
COc1ccc(C2CC(=O)Oc3cc(C)[nH]c(=O)c32)cc1 (stereo unspecified) | -5.52 | 6.67 | 5.42 | 2.83 | 4.13 | -0.528 | 11.1 | 3.33 | 2.12 | 5.13 | -1.69
CNS(=O)(=O)c1ccc(C(=O)N2CCCC2Cc2ccccc2)o1 (stereo unspecified) | -3.24 | -42.1 | 1.36 | -2.48 | 2.52 | 1.8 | 12.6 | 16.6 | 4.43 | 16.1 | -9.41
C=Cn1ncc(CN2C[C@@H]3CCCN3C[C@H]2CCSC)c1C | -0.255 | 1.35 | 5.26 | 9.13 | 4.94 | -1.16 | 9.36 | 15.9 | 1.07 | 1.3 | -6.62
O=S(=O)(C1CC1)N1C[C@H]2CCC[C@@]2(COc2ccccn2)C1 | -0.747 | 14.7 | 2.3 | 3.09 | -4.32 | 5.81 | 15.3 | -6.25 | 3.17 | 10.3 | -5.69
COc1ccc(Br)c(C(=O)NCC2CCN(C(=O)c3ccoc3)CC2)c1 | -6.69 | 5.48 | 7.36 | -0.134 | 0.783 | 3.18 | 12.4 | 7.16 | 5.38 | 17.5 | -6.16
